SW480 rerep = inducers of DNA re-replication in SW480 colon cancer cells; AID 624297; actives 1.8% (n = 340,000); Potency, µM (series often up to 46.1 µM), inactives show top-dose re-replication activation, actives largely listed as activators; SW480 DNA re-replication, Hoechst DNA content imaging, 48 h; further: potency means the concentration at half of the fitted maximal effect; % of control where 0% means no effect; nearly all actives have a fitted effect of over 55% in size
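Image-based DNA-content assay: after two days of treatment, nuclei were labelled with the DNA dye Hoechst and imaged, and hits were compounds raising the count of nuclei showing high fluorescence intensity.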
DT40 TDP1 no CPT = qHTS for Inhibitors of human tyrosyl-DNA phosphodiesterase 1 (TDP1): qHTS in cells in absence of CPT | DT40 Tdp1-/- hTDP1 cells, no CPT, ATP luminescence, 48 h | Potency, µM (highest dose often 46.2 µM), for the others: at the highest dose activity change, negative = growth inhibition, most hits filed as inhibitors | actives 15% (n = 420,000) | AID 686978, 2013; further: potency means the concentration at half of the fitted maximal effect; on the % scale 0 is the no-effect control and ±100 the full control effect; nearly all actives have a fitted effect of over 55% in size
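Growth of hTDP1-complemented DT40 Tdp1-knockout cells is measured by ATP luminescence after at least 48 hr compound exposure at 37 °C, with DMSO substituting for the 20 nM CPT used in the parallel screen.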
DT40 TDP1 CPT = growth inhibition of DT40 Tdp1-/-;hTDP1 cells with camptothecin (screen for TDP1 inhibitors); chicken DT40 Tdp1-/-;hTDP1 cells + 20 nM CPT, ATP luminescence, 48 h; Potency, µM (titrated, usually from 46.2 µM), inactives show at the top dose activity change, negative = growth inhibition, hits mostly inhibitors; actives 12% (n = 420,000); further: potency means the concentration at half of the fitted maximal effect; on the % scale 0 is the no-effect control and ±100 the full control effect; nearly all actives have a fitted effect of over 55% in size
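Chicken DT40 Tdp1-/- cells complemented with human TDP1, 400 cells/well, exposed to compounds plus 20 nM camptothecin for at least 48 h at 37 C; viability read as ATP content by CellTiter-Glo luminescence.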
MCF10A rerep = inducers of DNA re-replication in MCF 10A breast cells. MCF 10A DNA re-replication, Hoechst nuclear intensity, 48 h. Potency, µM (series often up to 46.1 µM), for the others: at the highest dose activity, positive = re-replication, most hits filed as activators. actives 2.9% (n = 350,000); further: potency means the concentration at half of the fitted maximal effect; % of control where 0% means no effect; nearly all actives have a fitted effect of over 50% in size
IL-1B inflam inh = blocks inflammasome-driven IL-1 beta release; actives 4.7% (n = 360,000); THP-1 LPS/ATP IL-1B secretion, AlphaLISA, 16 h; hits give low values; activity change, % at 57.5 µM; AID 743279; in the data active means activity change below about -50%; inconclusive means mostly about -30% to -49%; further: on the % scale 0 is the no-effect control and ±100 the full control effect
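Secreted IL-1B measured by AlphaLISA bead assay after 16 h compound exposure of THP-1 cells; compounds (final up to 57.5 uM) added 1 h before LPS (250 ng/mL) and ATP (1.25 mM) stimulation; lower signal means less secretion.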
BCR signal inh = chronic active BCR signaling inhibition. ABC-DLBCL IkBa-CBG/CBR reporter, luminescence ratio, 4 h. Potency, µM (doses to about 46.1 µM), for inactives: top-dose activity change, negative = inhibition, most hits filed as inhibitors. actives 0.05% (n = 340,000). AID 493014; active means well fitted inhibition curve with a large enough effect in the signal ratio, with a control signal flat, not every such curve was filed as active; inconclusive means small, poorly fitted or top-dose-only effect, or effect the other way, or a change in a side signal; the % refers to the signal ratio;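 further: potency means the concentration at half of the fitted maximal effect; plate controls were basal doxycycline-induced cells for no effect and cells given 10 µM MG132 for full effect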
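Cell line TMD8 (human ABC DLBCL), stably expressing tet-inducible CBG68-IkBa fusion and CBR; IMDM/0.5% FBS; cpd up to 46 uM; dox induction, 4 h, 37C/5% CO2; dual luminescence; green/red ratio; MG132 control.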
* marks the source's active call; other numbers are inactive results; i = inactive; ? = inconclusive; . = not tested or not shown. Most compounds without a hit are left out; they make up all but 19% or so of the library. Unless noted, the call rests on the fitted dose curve; in most records, active means well fitted curve in the direction sought with a large enough effect; inconclusive means small, poorly fitted or top-dose-only effect, or another doubt; inactive means no such curve, though single readings can be large; an effect the other way counts as inactive or inconclusive.

SMILES	SW480 rerep	DT40 TDP1 no CPT	DT40 TDP1 CPT	MCF10A rerep	IL-1B inflam inh	BCR signal inh
Cc1ccnc(NC(=O)/C=C/c2ccccc2Cl)c1	?	-1%	9%	9%	-69*	?
CCOc1ccccc1C(=O)NC(C(=O)N(C)c1c(N)n(Cc2ccccc2)c(=O)[nH]c1=O)C(C)C (configuration not stated)	0%	-30%	-16%	0%	13	.
O=C(C[n+]1cc(Br)cc(Br)c1)c1ccccc1	-70%	-25%	8%	-15%	-22	0%
Cc1ccc(S(=O)(=O)Nc2ccc(C(OC(=O)c3ccccc3[N+](=O)[O-])(C(F)(F)F)C(F)(F)F)cc2)cc1	?	?	?	?	-88*	?
COc1cc(C(=O)N2CCCc3ccccc32)c([N+](=O)[O-])cc1OC	-3%	-8%	-23%	16µM*	0	0%
O=C1C=CC(O)(c2cc(=O)c3c(O)cc(O)cc3o2)C=C1	4.1µM*	0.52µM*	0.37µM*	1.5µM*	-104*	?
CC1(Cc2cc(Cl)ccc2C(F)(F)F)C(=O)Nc2c(Cl)cccc21 (configuration not stated)	.	13µM*	?	.	18	.
Fc1cccc(/C=N/Nc2ccc(Cl)nn2)c1	-11%	-11%	-20%	-4%	-13	12%
CCOc1ccc(N(CC(=O)NCCSCc2ccc(Cl)cc2)S(C)(=O)=O)cc1	-9%	?	?	-4%	-13	-9%
O=C(NCc1cccc(C(F)(F)F)c1)c1csc([C@@H]2O[C@H](CO)[C@H](O)[C@H](O)[C@H]2O)n1	.	-6%	-5%	.	-6	.
OC(c1ccc2ccccc2c1)c1ncc(-c2ccc(C(F)(F)F)cc2)[nH]1 (configuration not stated)	.	?	?	.	-8	.
O=C(Nc1ccccc1C(=O)Nc1nnc(C(F)(F)F)s1)c1ccccc1Cl	?	16µM*	?	?	-73*	?
O=C(CCCn1c(=S)[nH]c2cc3c(cc2c1=O)OCO3)N1CCN(c2ccccc2F)CC1	?	18µM*	?	22%	9	-7%
Cc1ccc(NC(=O)c2oc3ccc(S(=O)(=O)N4CCC5(CC4)OCCO5)cc3c2C)cc1Cl	.	-16%	?	.	.	?
CC1C(=O)N(Cc2cn(CC3CCCCC3)nn2)CCS(=O)(=O)N1Cc1ccc(-c2ccc(Cl)c(Cl)c2)cc1 (configuration not stated)	.	9.2µM*	10µM*	.	14	.
CC(Sc1ccc(S(=O)(=O)N2CCN(C)CC2)cn1)C(=O)Nc1cccc(Cl)c1Cl (configuration not stated)	-2%	?	?	17%	0	.
COc1ccc(CCN2C(=S)N(C)C(=O)C2CC(=O)Nc2ccc(OC)cc2)cc1 (configuration not stated)	?	?	12µM*	-5%	-4	-1%
Cc1coc2c(C)c3oc(=O)c(CCC(=O)NCCc4ccc(Cl)cc4)c(C)c3cc12	.	12µM*	?	.	.	.
CCOC(=O)NNC(=O)c1[nH]c2ccc(Br)cc2c1-c1ccccc1	-2%	?	?	?	-21	?
O=C(NCC(c1ccc(F)cc1)N1CCOCC1)c1ccc([N+](=O)[O-])o1 (configuration not stated)	10µM*	26µM*	21µM*	18µM*	.	1%
CCc1c(C)sc(NC(=O)Cc2ccccc2C)c1C(=O)N1CCOCC1	1%	-2%	1%	14%	-15	2%
Cc1ccc(NC(=O)c2cnn(-c3ccccc3)c2C)cc1C	-9%	?	?	16%	?	0%
COc1cc(C(=O)NCC2CCCO2)ccc1OCc1ccc(Cl)cc1 (configuration not stated)	-18%	?	?	-3%	0	?
CC(C)(Cc1ccc(O)cc1)NC(=O)CC(=O)N/N=C/c1ccc([N+](=O)[O-])cc1	-14%	-27%	-29%	-1%	22	1%
Cc1ccc(C2=CC(=O)C[C@H](c3ccc(F)cc3)C2)cc1	-5%	?	?	?	0	?
SMILES	SW480 rerep	DT40 TDP1 no CPT	DT40 TDP1 CPT	MCF10A rerep	IL-1B inflam inh	BCR signal inh
COCC(=O)N1CCC[C@@]2(CCN(C(=O)Nc3cccc(F)c3)C2)C1	.	-5%	11%	.	.	.
NC(=O)c1ccc(NC(=O)C2CCN(S(=O)(=O)Cc3ccccc3)CC2)cc1	.	-9%	-10%	.	.	.
COc1ccccc1-c1nc2ccccc2nc1-c1ccccc1OC	?	?	?	-46%	8	3%
CC(C)CC(COCc1ccc(C(F)(F)F)cc1)N1CCN(C(=O)c2ccc(C(F)(F)F)cc2)CCC1=O (configuration not stated)	?	?	?	24%	-54*	-7%
O=C1c2oc3ccc(Cl)cc3c(=O)c2C(c2ccccn2)N1CCCN1CCOCC1 (configuration not stated)	-10%	29µM*	23µM*	0%	12	?
CC(C)(C)OC(=O)NC(CNCc1ccccc1)Cc1ccccc1 (configuration not stated)	?	?	13µM*	?	-7	12%
CCc1ccc(N2CC(C(=O)Nc3ccc4c(c3)OCCO4)CC2=O)cc1 (configuration not stated)	-3%	-13%	-1%	9%	-5	-17%
COc1nc(-c2ccccc2)nc(-c2ccccc2)c1C	6%	-32%	-8%	23µM*	-2	.
CCc1ccc2nc(SCC(=O)Nc3nnc(C)s3)c(C)cc2c1	18%	?	9.2µM*	9%	-6	0%
Cc1ccc(C(C)C)c(OCCNC(=O)c2cncc(Br)c2)c1	2%	?	?	?	-8	9%
CCn1c(SCC(=O)Nc2cc(OC)ccc2OC)nc2c(c1=O)SCC2	?	26µM*	?	5%	-1	-11%

High-throughput results as filed in PubChem.
